The target of assay [1] is T1, Inhibitor of nuclear factor kappa-B kinase subunit alpha (Homo sapiens) (UniProt O15111).
T1 sequence (whole entry): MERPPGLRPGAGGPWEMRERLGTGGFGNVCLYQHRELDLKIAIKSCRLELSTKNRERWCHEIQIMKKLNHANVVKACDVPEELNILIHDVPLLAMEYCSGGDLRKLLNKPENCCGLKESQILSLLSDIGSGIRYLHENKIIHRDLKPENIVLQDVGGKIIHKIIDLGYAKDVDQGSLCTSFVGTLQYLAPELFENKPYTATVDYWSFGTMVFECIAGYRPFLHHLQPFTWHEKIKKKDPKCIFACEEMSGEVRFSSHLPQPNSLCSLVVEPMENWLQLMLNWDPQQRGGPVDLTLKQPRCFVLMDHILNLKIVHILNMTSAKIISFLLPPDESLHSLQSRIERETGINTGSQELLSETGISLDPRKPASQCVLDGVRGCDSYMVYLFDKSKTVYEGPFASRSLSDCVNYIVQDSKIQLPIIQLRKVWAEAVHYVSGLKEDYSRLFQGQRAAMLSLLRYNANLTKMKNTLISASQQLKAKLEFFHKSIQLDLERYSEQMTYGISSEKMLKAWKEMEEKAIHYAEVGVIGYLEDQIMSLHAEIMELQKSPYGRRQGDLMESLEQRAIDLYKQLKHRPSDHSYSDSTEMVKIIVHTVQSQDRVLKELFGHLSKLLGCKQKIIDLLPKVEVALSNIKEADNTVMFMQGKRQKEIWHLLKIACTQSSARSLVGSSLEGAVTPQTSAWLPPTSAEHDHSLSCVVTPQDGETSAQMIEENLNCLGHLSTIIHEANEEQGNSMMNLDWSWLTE
To be noted: at 1 µM.

Assay [2] addresses T1, Inhibitor of nuclear factor kappa-B kinase subunit alpha (Homo sapiens). Conditions: at 10 µM.
Assay [3] has as its target T2, Inhibitor of nuclear factor kappa-B kinase subunit beta (Homo sapiens) (UniProt O14920).
T2 sequence (whole entry): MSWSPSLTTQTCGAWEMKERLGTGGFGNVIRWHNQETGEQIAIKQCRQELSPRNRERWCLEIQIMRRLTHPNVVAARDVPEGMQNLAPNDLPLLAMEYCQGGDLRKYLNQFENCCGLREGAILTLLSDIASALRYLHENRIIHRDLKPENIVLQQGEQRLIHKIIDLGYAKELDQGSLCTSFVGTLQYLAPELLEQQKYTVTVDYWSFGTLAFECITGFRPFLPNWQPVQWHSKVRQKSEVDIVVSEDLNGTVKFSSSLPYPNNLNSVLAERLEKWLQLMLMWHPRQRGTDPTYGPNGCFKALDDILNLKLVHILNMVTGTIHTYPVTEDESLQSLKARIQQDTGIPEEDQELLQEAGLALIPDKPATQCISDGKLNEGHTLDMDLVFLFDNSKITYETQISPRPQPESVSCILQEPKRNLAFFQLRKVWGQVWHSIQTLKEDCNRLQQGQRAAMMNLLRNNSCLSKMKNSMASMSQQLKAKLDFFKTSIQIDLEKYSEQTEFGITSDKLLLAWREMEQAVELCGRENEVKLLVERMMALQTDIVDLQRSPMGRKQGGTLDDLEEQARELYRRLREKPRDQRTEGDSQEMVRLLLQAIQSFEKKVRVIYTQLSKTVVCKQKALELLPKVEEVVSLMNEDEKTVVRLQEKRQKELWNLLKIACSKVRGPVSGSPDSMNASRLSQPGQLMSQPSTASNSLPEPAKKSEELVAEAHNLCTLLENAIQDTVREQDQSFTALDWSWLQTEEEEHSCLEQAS
Conditions: at 10 µM.

Assay [4] has as its target Insulin receptor (Homo sapiens) (UniProt P06213). Conditions: at 1 µM.
The target is the same in assay [5]. To be noted: at 10 µM.
Assay [6] has as its target Interleukin-1 receptor-associated kinase 1 (Homo sapiens) (UniProt P51617). To be noted: at 1 µM.
Assay [7] shares this target. To be noted: at 10 µM.
Assay [8] concerns the target T3, Interleukin-1 receptor-associated kinase 4 (Homo sapiens) (UniProt Q9NWZ3).
T3 sequence (whole entry): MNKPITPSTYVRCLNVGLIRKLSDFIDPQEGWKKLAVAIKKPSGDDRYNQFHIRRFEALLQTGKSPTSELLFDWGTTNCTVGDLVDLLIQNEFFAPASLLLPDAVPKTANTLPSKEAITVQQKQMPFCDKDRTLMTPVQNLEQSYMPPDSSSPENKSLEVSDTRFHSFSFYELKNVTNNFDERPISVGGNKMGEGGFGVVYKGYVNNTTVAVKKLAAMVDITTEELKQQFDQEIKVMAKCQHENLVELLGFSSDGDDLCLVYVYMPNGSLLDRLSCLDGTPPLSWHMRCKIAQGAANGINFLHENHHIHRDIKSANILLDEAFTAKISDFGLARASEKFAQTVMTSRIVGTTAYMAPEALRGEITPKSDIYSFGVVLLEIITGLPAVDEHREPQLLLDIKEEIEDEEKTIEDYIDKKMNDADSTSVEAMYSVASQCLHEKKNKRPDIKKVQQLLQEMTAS
Conditions: at 1 µM.

Assay [9] has as its target T3, Interleukin-1 receptor-associated kinase 4 (Homo sapiens). To be noted: at 10 µM.
For assay [10], the target named is T4, Tyrosine-protein kinase ITK/TSK (Homo sapiens) (UniProt Q08881).
T4 sequence (whole entry): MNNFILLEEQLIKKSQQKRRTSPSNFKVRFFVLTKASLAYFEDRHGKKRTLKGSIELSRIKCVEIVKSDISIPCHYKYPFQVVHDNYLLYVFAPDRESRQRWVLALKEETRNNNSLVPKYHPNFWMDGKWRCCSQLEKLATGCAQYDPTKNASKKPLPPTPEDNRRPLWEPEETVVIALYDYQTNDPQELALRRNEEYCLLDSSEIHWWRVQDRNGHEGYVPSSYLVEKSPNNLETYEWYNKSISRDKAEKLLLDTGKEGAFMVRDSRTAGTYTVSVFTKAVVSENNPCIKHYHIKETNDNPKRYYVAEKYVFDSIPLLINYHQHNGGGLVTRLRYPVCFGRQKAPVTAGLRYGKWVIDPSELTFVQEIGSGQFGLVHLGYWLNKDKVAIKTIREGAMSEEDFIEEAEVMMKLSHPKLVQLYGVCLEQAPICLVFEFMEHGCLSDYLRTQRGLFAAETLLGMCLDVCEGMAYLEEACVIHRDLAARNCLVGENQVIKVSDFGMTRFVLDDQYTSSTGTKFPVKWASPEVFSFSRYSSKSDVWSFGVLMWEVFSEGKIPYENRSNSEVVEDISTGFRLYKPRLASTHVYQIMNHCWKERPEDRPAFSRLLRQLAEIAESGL
To be noted: at 1 µM.

The target in assay [11] is T4, Tyrosine-protein kinase ITK/TSK (Homo sapiens). Conditions: at 10 µM.
Assay [12] addresses Tyrosine-protein kinase JAK2 (Homo sapiens) (UniProt O60674). Conditions: at 1 µM.
Assay [13] shares this target. Conditions: at 10 µM.
For assay [14], the target named is T5, Tyrosine-protein kinase JAK3 (Homo sapiens) (UniProt P52333).
T5 sequence (whole entry): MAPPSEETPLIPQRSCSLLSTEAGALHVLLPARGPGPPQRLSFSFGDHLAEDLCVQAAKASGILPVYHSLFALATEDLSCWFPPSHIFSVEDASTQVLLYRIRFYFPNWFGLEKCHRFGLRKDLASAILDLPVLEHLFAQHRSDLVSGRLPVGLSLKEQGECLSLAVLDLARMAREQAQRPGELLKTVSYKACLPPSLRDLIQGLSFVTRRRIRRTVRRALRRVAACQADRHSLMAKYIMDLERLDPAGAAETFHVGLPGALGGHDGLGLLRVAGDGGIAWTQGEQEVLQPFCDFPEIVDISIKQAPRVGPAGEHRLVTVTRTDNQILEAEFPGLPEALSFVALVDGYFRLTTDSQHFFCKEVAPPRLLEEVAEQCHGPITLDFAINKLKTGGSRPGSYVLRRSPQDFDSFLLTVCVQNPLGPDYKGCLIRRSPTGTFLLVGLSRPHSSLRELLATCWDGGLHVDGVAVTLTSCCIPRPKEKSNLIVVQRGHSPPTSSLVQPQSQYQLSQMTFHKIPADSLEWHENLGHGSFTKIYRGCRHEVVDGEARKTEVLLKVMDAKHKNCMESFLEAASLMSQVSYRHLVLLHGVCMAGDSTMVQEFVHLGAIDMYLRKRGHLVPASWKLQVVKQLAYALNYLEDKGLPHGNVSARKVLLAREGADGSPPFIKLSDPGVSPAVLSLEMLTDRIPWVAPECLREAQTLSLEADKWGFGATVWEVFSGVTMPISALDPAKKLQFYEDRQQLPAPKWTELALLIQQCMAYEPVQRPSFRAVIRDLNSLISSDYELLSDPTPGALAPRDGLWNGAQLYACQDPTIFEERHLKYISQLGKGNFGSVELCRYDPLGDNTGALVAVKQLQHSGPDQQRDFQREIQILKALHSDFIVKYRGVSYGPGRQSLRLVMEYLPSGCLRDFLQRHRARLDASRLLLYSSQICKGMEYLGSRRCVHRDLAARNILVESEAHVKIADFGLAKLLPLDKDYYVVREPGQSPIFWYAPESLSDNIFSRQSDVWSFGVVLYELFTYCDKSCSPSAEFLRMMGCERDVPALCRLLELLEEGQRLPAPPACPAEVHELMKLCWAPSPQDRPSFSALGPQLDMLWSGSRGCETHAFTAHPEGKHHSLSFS
To be noted: at 1 µM.

The target in assay [15] is T5, Tyrosine-protein kinase JAK3 (Homo sapiens). Conditions: at 10 µM.
Assay [16] concerns the target T2, Inhibitor of nuclear factor kappa-B kinase subunit beta (Homo sapiens). Conditions: at 1 µM.
Assay [17] deals with Insulin receptor (Homo sapiens) (UniProt P06213). To be noted: at 1 µM. This is another data set of the same source.
Sequence of Insulin receptor (Homo sapiens) (P06213 28-758 limits assumed): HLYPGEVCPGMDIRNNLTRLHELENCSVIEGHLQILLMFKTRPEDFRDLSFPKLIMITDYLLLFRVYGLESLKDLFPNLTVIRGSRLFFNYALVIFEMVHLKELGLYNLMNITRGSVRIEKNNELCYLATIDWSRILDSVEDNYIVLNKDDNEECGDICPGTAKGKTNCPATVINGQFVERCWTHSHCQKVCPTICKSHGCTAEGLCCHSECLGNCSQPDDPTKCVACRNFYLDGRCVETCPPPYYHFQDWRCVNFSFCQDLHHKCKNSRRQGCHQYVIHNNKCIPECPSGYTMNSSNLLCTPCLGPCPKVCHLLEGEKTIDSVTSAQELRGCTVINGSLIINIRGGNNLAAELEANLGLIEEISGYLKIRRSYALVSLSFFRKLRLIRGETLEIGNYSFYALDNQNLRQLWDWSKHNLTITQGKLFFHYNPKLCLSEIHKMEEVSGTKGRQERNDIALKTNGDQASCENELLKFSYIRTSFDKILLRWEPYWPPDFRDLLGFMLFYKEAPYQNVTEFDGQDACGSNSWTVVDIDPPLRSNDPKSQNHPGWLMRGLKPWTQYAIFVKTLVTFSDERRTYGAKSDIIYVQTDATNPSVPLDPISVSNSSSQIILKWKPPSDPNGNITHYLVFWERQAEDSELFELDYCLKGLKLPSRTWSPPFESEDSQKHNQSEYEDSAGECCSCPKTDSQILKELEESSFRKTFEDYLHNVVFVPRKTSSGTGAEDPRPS
Sequence of Insulin receptor (Homo sapiens) (P06213 763-1382 limits assumed): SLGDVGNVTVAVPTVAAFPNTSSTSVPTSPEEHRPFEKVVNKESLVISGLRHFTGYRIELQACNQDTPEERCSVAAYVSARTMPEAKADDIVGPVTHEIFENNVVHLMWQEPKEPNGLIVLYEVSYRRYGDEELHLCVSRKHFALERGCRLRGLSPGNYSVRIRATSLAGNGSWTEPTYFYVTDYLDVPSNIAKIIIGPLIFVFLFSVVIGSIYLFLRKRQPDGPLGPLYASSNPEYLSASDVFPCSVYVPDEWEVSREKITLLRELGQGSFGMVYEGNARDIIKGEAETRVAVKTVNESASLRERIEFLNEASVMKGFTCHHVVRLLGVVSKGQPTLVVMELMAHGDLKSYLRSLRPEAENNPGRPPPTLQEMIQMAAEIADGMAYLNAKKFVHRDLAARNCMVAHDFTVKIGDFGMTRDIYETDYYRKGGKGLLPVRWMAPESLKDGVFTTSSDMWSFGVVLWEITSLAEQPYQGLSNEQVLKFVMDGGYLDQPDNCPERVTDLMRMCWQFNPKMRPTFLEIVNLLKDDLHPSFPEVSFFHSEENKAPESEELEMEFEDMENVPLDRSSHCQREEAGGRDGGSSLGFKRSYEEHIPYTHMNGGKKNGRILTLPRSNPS
For assay [18] the target is unchanged. Conditions: at 10 µM. This is another data set of the same source.
The target in assay [19] is Insulin receptor-related protein (Homo sapiens) (UniProt P14616). Conditions: at 1 µM.
Sequence of Insulin receptor-related protein (Homo sapiens) (P14616 27-742 limits assumed): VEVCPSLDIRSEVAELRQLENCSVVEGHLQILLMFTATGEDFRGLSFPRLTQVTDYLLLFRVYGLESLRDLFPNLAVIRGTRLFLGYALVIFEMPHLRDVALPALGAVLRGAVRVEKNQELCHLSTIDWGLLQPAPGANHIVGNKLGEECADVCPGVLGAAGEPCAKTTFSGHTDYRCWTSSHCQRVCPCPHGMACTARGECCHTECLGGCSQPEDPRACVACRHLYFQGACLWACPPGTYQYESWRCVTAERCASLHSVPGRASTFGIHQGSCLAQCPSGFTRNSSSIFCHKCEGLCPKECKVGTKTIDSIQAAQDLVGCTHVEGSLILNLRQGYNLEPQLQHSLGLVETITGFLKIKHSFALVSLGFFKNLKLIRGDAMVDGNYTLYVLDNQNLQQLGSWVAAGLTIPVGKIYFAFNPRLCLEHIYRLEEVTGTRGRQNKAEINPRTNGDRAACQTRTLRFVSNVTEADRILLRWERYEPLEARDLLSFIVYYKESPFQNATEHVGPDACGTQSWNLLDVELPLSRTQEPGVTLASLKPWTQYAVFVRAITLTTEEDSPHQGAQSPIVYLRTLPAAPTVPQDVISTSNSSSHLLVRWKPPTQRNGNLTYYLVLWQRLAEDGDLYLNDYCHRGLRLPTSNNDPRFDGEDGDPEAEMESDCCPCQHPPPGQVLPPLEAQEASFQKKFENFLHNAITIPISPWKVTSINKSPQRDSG
Sequence of Insulin receptor-related protein (Homo sapiens) (P14616 747-1297 limits assumed): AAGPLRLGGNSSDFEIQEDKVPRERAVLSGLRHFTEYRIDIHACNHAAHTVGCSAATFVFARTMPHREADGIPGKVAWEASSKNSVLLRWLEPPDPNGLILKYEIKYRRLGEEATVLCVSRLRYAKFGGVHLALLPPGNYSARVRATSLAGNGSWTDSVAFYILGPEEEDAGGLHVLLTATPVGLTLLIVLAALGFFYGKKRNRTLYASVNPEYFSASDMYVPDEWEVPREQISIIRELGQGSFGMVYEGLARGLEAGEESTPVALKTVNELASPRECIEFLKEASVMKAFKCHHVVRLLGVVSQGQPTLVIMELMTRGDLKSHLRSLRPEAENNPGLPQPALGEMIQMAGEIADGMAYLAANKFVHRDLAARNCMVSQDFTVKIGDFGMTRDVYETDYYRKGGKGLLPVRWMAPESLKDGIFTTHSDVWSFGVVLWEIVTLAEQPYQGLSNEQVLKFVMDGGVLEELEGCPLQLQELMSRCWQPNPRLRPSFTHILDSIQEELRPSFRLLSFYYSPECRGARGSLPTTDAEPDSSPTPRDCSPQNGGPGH
For assay [20] the target is unchanged. To be noted: at 10 µM.

Sequence of Interleukin-1 receptor-associated kinase 1 (Homo sapiens) (P51617 whole entry, looked up): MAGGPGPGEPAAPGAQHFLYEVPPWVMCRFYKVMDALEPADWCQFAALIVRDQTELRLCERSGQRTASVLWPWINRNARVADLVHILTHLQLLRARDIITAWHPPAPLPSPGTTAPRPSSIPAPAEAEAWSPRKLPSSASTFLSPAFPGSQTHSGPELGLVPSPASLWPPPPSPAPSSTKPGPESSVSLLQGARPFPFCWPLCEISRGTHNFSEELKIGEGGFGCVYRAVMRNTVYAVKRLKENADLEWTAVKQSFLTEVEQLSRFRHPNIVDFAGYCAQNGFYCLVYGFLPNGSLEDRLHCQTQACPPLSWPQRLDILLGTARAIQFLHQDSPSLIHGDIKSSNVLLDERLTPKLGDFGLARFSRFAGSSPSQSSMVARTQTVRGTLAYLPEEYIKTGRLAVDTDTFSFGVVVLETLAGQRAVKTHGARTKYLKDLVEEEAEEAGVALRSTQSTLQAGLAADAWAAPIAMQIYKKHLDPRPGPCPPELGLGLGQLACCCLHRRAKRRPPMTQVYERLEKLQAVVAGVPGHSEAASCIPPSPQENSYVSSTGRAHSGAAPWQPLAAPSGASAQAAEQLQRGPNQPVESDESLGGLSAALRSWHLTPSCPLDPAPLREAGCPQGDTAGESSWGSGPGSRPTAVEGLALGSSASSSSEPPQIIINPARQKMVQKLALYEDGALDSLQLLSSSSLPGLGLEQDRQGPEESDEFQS
Sequence of Tyrosine-protein kinase JAK2 (Homo sapiens) (O60674 whole entry): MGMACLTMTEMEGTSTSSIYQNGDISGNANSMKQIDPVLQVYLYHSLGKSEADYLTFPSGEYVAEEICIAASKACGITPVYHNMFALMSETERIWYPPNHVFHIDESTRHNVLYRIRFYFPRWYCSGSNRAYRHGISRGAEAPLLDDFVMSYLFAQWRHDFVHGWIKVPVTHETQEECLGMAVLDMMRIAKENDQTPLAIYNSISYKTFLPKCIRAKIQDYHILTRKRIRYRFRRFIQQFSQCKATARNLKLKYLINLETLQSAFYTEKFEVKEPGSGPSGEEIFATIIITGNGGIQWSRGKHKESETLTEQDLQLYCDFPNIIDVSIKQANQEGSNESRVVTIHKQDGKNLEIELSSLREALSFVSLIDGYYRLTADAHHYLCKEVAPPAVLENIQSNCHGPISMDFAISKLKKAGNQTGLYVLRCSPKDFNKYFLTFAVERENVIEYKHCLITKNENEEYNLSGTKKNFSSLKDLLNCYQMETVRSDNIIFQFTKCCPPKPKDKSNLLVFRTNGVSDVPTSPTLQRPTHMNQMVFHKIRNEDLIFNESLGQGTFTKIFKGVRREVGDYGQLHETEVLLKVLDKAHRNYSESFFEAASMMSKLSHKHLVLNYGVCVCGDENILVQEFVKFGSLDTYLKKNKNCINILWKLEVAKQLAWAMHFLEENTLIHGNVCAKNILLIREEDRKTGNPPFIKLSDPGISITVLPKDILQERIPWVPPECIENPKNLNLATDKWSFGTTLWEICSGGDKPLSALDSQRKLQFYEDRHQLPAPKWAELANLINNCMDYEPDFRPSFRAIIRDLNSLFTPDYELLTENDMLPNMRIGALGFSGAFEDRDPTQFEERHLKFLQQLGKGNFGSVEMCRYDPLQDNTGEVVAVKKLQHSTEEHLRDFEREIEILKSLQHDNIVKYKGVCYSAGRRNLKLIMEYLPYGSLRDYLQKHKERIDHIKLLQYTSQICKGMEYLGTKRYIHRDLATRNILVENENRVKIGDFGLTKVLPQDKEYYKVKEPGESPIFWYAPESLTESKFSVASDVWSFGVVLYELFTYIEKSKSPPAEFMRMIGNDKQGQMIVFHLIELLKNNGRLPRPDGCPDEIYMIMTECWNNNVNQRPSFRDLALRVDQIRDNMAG

In the case of `CCn1cnc2c(Nc3cccc(Cl)c3)nc(N[C@@H]3CCCC[C@@H]3N)nc21`, the residual activity – broadly, the signal under treatment as a percentage of the control signal – was 99% in [1]; 89% in assay [2]; 93% in assay [3]; 70% in assay [4]; 34% in assay [5]; 85% in assay [6]. For the same compound, the residual activity in [7] is 64%; in [8], 85%; in assay [9], 23%; in [10], 89%; in assay [11], 39%; in [12], 116%. Also, the residual activity in [13] turned out to be 78%; in assay [14], 112%; in assay [15], 119%.

Take `COc1cc2ncnc(Nc3ccc(OCc4ccccc4)cc3)c2cc1OC`: the residual activity in assay [1] worked out at 105%; in [2], 99%; in assay [16] it was 117%; in [3] it was 103%; in assay [17] it was 115%; in assay [18], 98%. Also, the residual activity stood at 102% in assay [4]; 104% in assay [5]; 81% in [6]; 102% in assay [7]; 127% in assay [8]; 92% in assay [9]. Also, the residual activity in assay [19] was found to be 125%; in assay [20], 57%; in [10] it was 107%; in assay [11] it was 99%; in assay [12] it was 110%; in [13] it was 90%. Also, the residual activity in [14] was determined as 101%; in assay [15] it was 100%.

Consider `c1cc(-c2cnn3cc(-c4ccc(OCCN5CCCCC5)cc4)cnc23)ccn1`, for which the residual activity is 86% in [2]; 85% in assay [3]; 138% in assay [17]; 23% in assay [6]; 2% in [7]; 81% in assay [8]. Besides, the residual activity came out at 18% in assay [9], 54% in assay [10] and 9% in assay [11].

For the compound `CCc1nc(-c2ccc(OC)cc2)[nH]c1-c1ccncc1`, the residual activity in [1] is 100%; in assay [2], 104%; in assay [16], 119%; in [3] it was 112%; in assay [12], 100%; in assay [13] it was 105%. Besides, the residual activity in [14] amounted to 113%; in assay [15] it was 103%.

Turning to `O=c1[nH]c2ccccc2n1C1CCN(Cc2ccc(-c3nc4cc5[nH]cnc5cc4nc3-c3ccccc3)cc2)CC1`, the residual activity in assay [1] stood at 118%; in assay [2] it was 109%; in assay [16], 101%; in assay [3], 102%; in [17], 119%; in [18], 75%. The residual activity amounted to 103% in assay [4]; 98% in assay [5]; 103% in assay [6]; 88% in assay [7]; 106% in [8]; 93% in assay [9]. For the same compound, the residual activity in [19] worked out at 124%; in assay [20], 95%; in assay [10], 99%; in assay [11] it was 95%; in [12], 120%; in assay [13], 107%. Further, the residual activity in [14] amounted to 110%; in assay [15], 126%.

For the origin of these results see ChEMBL document CHEMBL2218924, “A broad activity screen in support of a chemogenomic map for kinase signalling research and drug discovery” (Biochem J, 2013).
